About 79,000 compounds went through this panel and 15% of them were active in at least one assay; those are over-represented in the sample as a whole. Unmarked numbers belong to inactive results. Active and inactive are the calls of the source. Rule as the data show it: active = growth inhibition above about 70%; inactive = the rest.
What was measured:
[1] = NCI Yeast Anticancer Drug Screen. Data for the rad50 strain (AID 155);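 also: 0% = growth of vehicle-only cultures of the same strain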; details: S. cerevisiae rad50 strain growth inhibition; at 50.0 µM; hits give high values
In short: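 Compounds were tested on a yeast strain with an engineered DNA damage repair alteration; the reported value is growth inhibition normalised to vehicle treatment.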

[2] = NCI Yeast Anticancer Drug Screen. Data for the mec2-1 strain (AID 157); details: S. cerevisiae mec2-1 strain, at 50.0 µM, hits give high values
In short: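 Readout is yeast growth inhibition, normalised to vehicle-treated controls, in the mec2-1 strain exposed to compound.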

[3] = NCI Yeast Anticancer Drug Screen. Data for the sgs1 mgt1 strain (AID 161);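 also: 0% = growth of cultures given vehicle only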; details: S. cerevisiae sgs1 mgt1 strain, at 50.0 µM, hits give high values
In short: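 Compounds are added to genetically altered yeast, and growth is compared with cultures given vehicle alone to give percent inhibition.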

[4] = NCI Yeast Anticancer Drug Screen. Data for the cln2 rad14 strain (AID 165);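 also: 0% = growth equal to vehicle treated cultures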; details: S. cerevisiae cln2 rad14 strain, at 50.0 µM, hits give high values
In short: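 Relative to vehicle controls, growth inhibition of compound-treated cln2 rad14 yeast was recorded.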

[5] = NCI Yeast Anticancer Drug Screen. Data for the bub3 strain (AID 167); details: S. cerevisiae bub3 mutant strain, at 50.0 µM, hits give high values
In short: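 Growth of a checkpoint-deficient yeast mutant is measured after compound exposure. Values represent inhibition relative to vehicle.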

[6] = NCI Yeast Anticancer Drug Screen. Data for the mlh1 rad18 strain (AID 175); details: S. cerevisiae mlh1 rad18 strain growth inhibition; at 50.0 µM; hits give high values
In short: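 Test agents were incubated with a yeast strain of defined genotype (DNA damage repair defect). Inhibition of growth was derived by comparison with vehicle-exposed cultures.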

| SMILES | growth inhibition [1] | growth inhibition [2] | growth inhibition [3] | growth inhibition [4] | growth inhibition [5] | growth inhibition [6] |
| --- | --- | --- | --- | --- | --- | --- |
| Cc1ccc(S(=O)(=O)C(C#N)(Cc2c[nH]c3ccccc23)Cc2c[nH]c3ccccc23)cc1 | 4.85% | 9.25% | -5.25% | -16.2% | 11.8% | 6.5% |
| O=C(CCN1CCCC1)c1ccc2ccccc2c1 | 32.6% | 49.3% | 65.9% | 43.6% | 59.4% | 21.6% |
| O=C1c2ccccc2C(=O)C1(Cl)C(Cl)c1ccc([N+](=O)[O-])cc1 (stereo unspecified) | 99.3% (active) | 98.9% (active) | 99.6% (active) | 99.1% (active) | 99.3% (active) | 99.5% (active) |
| CC(SC(=S)Nc1ccc(Cl)cc1)C(=O)O (stereo unspecified) | 39.5% | 1.15% | 24.8% | -42% | 4.8% | 12.3% |
| CCOC(=O)NC(=O)c1cn(CCCOC(=O)CCCCCCCCC(=O)OCCCn2cc(C(=O)NC(=O)OCC)c(=O)n(C)c2=O)c(=O)n(C)c1=O | -16.4% | -25.1% | -25.2% | 6% | 4.3% | -23.7% |
| Cc1ccc(S(=O)(=O)NN=C2CCCCC2)cc1 | -3.45% | -11.4% | -1.3% | -19.4% | -14.5% | -11.8% |
| C[OH2+].[Cl][Cu+].[Cl][Cu+].[NH-]CCC([OH2+])CC[NH-] | -9.1% | -12.2% | -14.4% | -57.5% | -2.8% | 8.2% |
| NCS(=O)(=O)O | -12.8% | -23.1% | -18.9% | 9.5% | -24.2% | -26.1% |
| COc1ccc2c(N=[N+]=[N-])cc(C)nc2c1 | -42.2% | -1.45% | -16.9% | -57.5% | 1.55% | 20.4% |
| O=c1[nH]c(=S)c2ncn(C3OC(CO)C(O)C3O)c2[nH]1 (stereo unspecified) | -0.5% | -13.7% | -11.1% | 4.4% | -1.1% | 11.8% |
| CSC(=Nc1nnc(-c2ccc([N+](=O)[O-])cc2)s1)SC | 8.35% | 1.2% | -23.6% | -11.6% | -5.5% | -47% |
| Cc1nc2cc(C)c(C)cc2[nH]1 | -7.55% | -1% | 3.75% | -9.15% | 8.9% | 5.8% |
| Cc1cccc(CN(C)C)c1C=C(c1ccccc1)c1ccccc1 | 11.9% | -1% | 10.6% | -0.05% | 8.7% | 33% |
| O=C1OC2(CC1n1cnc3ccccc3c1=O)C(=O)Nc1ccccc12 (stereo unspecified) | 4.3% | -21.2% | 8.5% | 8.3% | -1.15% | 11.2% |
| O=S(=O)(NC1CCC(CC2CCCCC2)CC1)c1ccccc1 (stereo unspecified) | 81% (active) | 42% | 47.5% | 40% | 88.4% (active) | 82.5% (active) |
| O=C1OCC/C1=C\c1ccsc1 | 6.4% | 10.2% | -6.9% | -6% | -8.3% | -3.4% |
| Cc1c2ccccc2c(CN2CC(O)CC2C(=O)O)c2ccccc12 (stereo unspecified) | 70.6% (active) | 33.2% | 63% | 78.5% (active) | 51.8% | 93.8% (active) |
| CN(C)c1ccc(/C=C2N=C(/C=C\c3ccccc3)OC\2=O)cc1 | -5.5% | 4.75% | -6.05% | 0.25% | 7.55% | 9.45% |
| CCOC(=O)C(CCC(C)=O)C(=O)OCC | -1.25% | 12.8% | -6.15% | 24.6% | 5.65% | -19.1% |
| C=C(CCC(Cl)C(O)CO)[Si](C)(C)C (stereo unspecified) | 37.5% | -19.2% | 52% | 45.3% | 49.2% | 48.6% |
| c1ccc(Cn2ccnc2CSCCSCc2nccn2Cc2ccccc2)cc1 | 17.5% | 37.2% | -5.8% | 12.9% | -0.65% | 29.9% |

| SMILES | growth inhibition [1] | growth inhibition [2] | growth inhibition [3] | growth inhibition [4] | growth inhibition [5] | growth inhibition [6] |
| --- | --- | --- | --- | --- | --- | --- |
| COc1cccc(/C=C\C#N)c1 | -23.1% | -1.3% | -45% | -7.05% | -26.9% | -22.1% |
| CCOc1cc2c(cc1O)CC[C@@H]1[C@@H]2CC[C@]2(C)C(OS(=O)OC3CC[C@@H]4[C@H]5CCc6cc(O)c(OCC)cc6[C@@H]5CC[C@@]34C)CC[C@@H]12 (stereo partly specified) | -12.8% | 0.25% | 4.8% | 26.7% | 18.6% | -15.5% |
| CC(=O)n1cc(CC(C)O)c(=O)[nH]c1=O (stereo unspecified) | -2.45% | -21% | -16.2% | 4.85% | -13.2% | -28.1% |
| COC(=O)C(=O)C(C(=O)C=C(C)C)C(=O)C(=O)Nc1cc(C(F)(F)F)ccc1Cl (stereo unspecified) | -3% | -1.4% | 6% | -57.1% | 1.15% | -10.8% |
| O=C(O)C1C2C3CCC(C3)C12 (stereo unspecified) | 2.7% | 16.4% | 8.2% | 34.6% | -4.9% | 1.95% |
| O=C(Nc1ccc(Cl)cc1)NS(=O)(=O)c1coc2cc(F)ccc2c1=O | 7% | -11.2% | -23.6% | 31.6% | 16.4% | 11.4% |
| Cc1ccc(C)c(NC(=O)NC(C)C)c1 | -0.6% | 0.5% | 5.45% | -25.6% | -5.3% | -0.35% |
| C1=CC(=C(c2ccccc2)c2ccccc2)C=C1 | -17.1% | -16.9% | -4.5% | -19.2% | -2.75% | -1.9% |
| O=[n+]1c2ccccc2n([O-])c2cn(-c3ccccc3)c(-c3ccccc3)c21 | 73.5% (active) | 67.4% | 88.3% (active) | 80.5% (active) | 46.9% | 89.2% (active) |
| O=c1[nH]c(=O)c2nccnc2[nH]1 | 9.1% | -0.6% | -10.7% | 0.75% | 5% | 5.1% |
| CNC(=S)/C(C(C)=O)=C(\C)Nc1ccccc1 | -0.95% | -5.55% | -8.05% | -32.1% | -14.6% | 15.2% |
| CCN1CCCC(SC(=O)C(O)(c2ccccc2)c2ccccc2)C1 (stereo unspecified) | -16.6% | -5.75% | -22.1% | -15.2% | -4.15% | 0.15% |
| CCCCNCCCC(C(=O)O)c1ccccc1 (stereo unspecified) | 2.1% | -3.4% | 3.8% | -10.3% | -35.2% | 6.75% |
| NC(=O)Nc1ccccc1 | 11.4% | -8.6% | -7.55% | -34.5% | -5.2% | 14.2% |
| CCOC(=O)/C(C#N)=C/c1c(-c2ccccc2)nn2ccccc12 | 42.6% | 26.6% | 28.1% | -2.4% | -7.7% | 20.6% |
| COC(C(O)C(O)C(O)C(O)CO)n1cnc2cncnc21 (stereo unspecified) | 4.05% | 5.45% | 7.8% | 2.9% | -4.2% | 2.45% |
| CCN(CC)CCNc1ccc(N)c2sc3ccccc3c(=O)c12 | 8.45% | 3.8% | -18.7% | -8.25% | -37.6% | -29.1% |
| CCCCCCCCCCCCCCCC[N+](C)(C)CCN=[N+]=[N-] | 99.4% (active) | 99.7% (active) | 99.7% (active) | 99.2% (active) | 99.5% (active) | 99.5% (active) |
| CCN(CC)c1ccc(/C=N/NC(=O)NN)cc1 | 4.35% | -20.9% | -15.4% | -13.1% | -7.95% | -5.3% |
| CCN(CC)CCCC(C)n1c(-c2ccc(OC)cc2)nc2cc(Cl)ccc21 (stereo unspecified) | -0.65% | 8.5% | 26.9% | 10.1% | 6.55% | 4.6% |
